Data reported in ChEMBL document CHEMBL3988442, “University of Dundee, Small-Polar-MMV Screening Library” (2021).
For some assays here: Measured potencies and affinities stand elsewhere.

Legend:
Set-up in all cases: scale not given: direction of the effect not stated beside the values
[1] = molecular target: Protein translocase subunit SecA (Escherichia coli (strain K12)) (UniProt P10408); experiment: Assay to Identify E. coli SecA ATPase Inhibitors; assay type: functional; settings: 30 µM
[2] = molecular target: T1, Ubiquitin-activating enzyme e1, putative (Leishmania donovani (strain BPK282A1)) (UniProt E9BSI1); experiment: Leishmania donovani Ubiquitin Activating Enzyme (LdE1); assay type: functional; settings: 30 µM
T1 sequence (whole entry): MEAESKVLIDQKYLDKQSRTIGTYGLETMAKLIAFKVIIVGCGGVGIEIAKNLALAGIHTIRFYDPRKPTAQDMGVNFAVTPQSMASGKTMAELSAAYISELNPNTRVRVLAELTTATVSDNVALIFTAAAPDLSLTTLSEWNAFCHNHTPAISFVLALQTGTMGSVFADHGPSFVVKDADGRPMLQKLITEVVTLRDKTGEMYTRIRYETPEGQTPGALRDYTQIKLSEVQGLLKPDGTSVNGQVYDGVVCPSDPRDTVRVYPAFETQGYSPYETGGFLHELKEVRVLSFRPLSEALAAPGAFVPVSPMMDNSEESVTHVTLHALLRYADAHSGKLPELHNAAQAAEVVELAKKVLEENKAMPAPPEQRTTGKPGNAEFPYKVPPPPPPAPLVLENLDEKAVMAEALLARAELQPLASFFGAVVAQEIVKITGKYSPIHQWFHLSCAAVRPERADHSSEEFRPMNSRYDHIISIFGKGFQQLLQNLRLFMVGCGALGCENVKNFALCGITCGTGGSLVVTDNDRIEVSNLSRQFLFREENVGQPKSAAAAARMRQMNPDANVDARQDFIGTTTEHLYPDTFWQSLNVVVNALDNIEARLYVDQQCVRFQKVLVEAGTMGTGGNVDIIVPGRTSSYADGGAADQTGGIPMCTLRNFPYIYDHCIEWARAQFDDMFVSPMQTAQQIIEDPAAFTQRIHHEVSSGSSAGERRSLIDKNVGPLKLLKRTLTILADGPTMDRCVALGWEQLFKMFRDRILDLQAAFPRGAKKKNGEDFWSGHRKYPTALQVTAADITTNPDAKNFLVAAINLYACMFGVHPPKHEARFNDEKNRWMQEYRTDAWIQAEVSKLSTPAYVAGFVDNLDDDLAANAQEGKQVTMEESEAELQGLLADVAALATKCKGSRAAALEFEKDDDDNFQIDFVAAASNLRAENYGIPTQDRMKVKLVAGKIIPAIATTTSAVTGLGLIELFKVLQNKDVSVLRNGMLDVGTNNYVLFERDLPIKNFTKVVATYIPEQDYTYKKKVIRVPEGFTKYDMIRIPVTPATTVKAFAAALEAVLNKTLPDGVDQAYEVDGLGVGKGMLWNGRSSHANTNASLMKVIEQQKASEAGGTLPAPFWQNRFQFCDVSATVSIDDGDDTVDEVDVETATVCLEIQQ

[3] = molecular target: AMP-activated protein kinase, AMPK (Homo sapiens) (UniProt P54646+O43741+P54619+Q9UGJ0+Q9Y478+Q13131+Q9UGI9); experiment: AMP-dependent Kinase enzyme assay. An in vitro enzyme assay that detects ADP turnover that is directly proportional to AMPK activity. This uses naive AMPK that is activated during the assay with MK-8722; assay type: functional; settings: 30 µM
[4] = molecular target: Sialic acid-binding Ig-like lectin 9 (Homo sapiens) (UniProt Q9Y336); experiment: Hs-Siglec9 ALPHAscreen SOP 20170721; settings: 10 µM
Chain of Sialic acid-binding Ig-like lectin 9 (Homo sapiens) (Q9Y336 whole entry): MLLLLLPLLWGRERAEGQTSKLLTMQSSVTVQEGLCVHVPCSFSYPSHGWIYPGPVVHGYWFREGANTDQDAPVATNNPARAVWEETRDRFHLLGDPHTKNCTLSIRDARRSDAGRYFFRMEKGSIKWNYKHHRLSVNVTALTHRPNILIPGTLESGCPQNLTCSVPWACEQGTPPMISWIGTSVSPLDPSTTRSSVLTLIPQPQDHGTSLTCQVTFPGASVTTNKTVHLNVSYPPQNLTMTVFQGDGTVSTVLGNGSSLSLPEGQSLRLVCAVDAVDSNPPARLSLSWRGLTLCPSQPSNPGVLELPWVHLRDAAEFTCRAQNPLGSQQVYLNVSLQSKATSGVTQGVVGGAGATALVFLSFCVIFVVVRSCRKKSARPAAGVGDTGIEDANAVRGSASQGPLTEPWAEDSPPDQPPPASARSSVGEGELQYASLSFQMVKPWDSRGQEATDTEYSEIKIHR

Trypanosoma cruzi = experiment: Trypanosoma cruzi phosphomannomutase and mannose-1-phosphate guanylyltransferase assay; assay type: functional; settings: 10 µM
[5] = molecular target: T2, Arginase-2, mitochondrial (Homo sapiens) (UniProt P78540); experiment: in vitro enzyme assay to detect the production of urea directly proportional to the activity of Arginase II; assay type: functional; settings: 33.3 µM; also: in the data most compounds retested in dose-response had high values
T2 sequence (whole entry): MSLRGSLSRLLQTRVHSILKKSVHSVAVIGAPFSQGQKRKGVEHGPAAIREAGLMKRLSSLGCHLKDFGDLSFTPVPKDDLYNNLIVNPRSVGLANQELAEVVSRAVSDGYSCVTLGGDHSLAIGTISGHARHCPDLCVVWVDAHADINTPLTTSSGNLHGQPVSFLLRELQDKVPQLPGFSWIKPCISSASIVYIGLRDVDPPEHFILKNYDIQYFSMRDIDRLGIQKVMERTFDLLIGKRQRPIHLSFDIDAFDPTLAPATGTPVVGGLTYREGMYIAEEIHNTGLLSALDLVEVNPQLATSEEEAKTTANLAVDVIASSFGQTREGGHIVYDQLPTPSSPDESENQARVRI

[6] = molecular target: T3, Proteasome subunit beta (Trypanosoma cruzi) (UniProt O96673); experiment: Trypanosoma cruzi proteasome chymotrypsin-like activity (TcProtChymo) assay.; also: in the data most compounds retested in dose-response had high values; assay type: functional; settings: 9.37 µM
T3 sequence (whole entry): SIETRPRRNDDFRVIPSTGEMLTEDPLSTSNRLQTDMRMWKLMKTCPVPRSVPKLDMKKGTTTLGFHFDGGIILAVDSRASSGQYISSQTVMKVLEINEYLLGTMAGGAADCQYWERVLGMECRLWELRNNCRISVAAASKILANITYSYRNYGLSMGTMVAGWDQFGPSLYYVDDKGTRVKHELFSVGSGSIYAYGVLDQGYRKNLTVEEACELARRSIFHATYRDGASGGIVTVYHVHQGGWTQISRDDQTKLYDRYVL

Homo sapiens = organism: Homo sapiens; experiment: To identify inhibition of the IFN signalling (Jak-Stat) pathway via expression of an eGFP reporter gene under the control of an IFN-stimulated response element (ISRE) containing MxA promoter.; assay type: functional; settings: 30 µM
[7] = molecular target: T4, Tyrosyl-tRNA synthetase, putative (Trypanosoma cruzi (strain CL Brener)) (UniProt Q4DSP6); experiment: Trypanosoma cruzi tyrosyl tRNA synthetase (TcYRS) _High Tyrosine SOP; assay type: functional; settings: 30 µM; also: in the data most compounds retested in dose-response had high values
T4 sequence (whole entry): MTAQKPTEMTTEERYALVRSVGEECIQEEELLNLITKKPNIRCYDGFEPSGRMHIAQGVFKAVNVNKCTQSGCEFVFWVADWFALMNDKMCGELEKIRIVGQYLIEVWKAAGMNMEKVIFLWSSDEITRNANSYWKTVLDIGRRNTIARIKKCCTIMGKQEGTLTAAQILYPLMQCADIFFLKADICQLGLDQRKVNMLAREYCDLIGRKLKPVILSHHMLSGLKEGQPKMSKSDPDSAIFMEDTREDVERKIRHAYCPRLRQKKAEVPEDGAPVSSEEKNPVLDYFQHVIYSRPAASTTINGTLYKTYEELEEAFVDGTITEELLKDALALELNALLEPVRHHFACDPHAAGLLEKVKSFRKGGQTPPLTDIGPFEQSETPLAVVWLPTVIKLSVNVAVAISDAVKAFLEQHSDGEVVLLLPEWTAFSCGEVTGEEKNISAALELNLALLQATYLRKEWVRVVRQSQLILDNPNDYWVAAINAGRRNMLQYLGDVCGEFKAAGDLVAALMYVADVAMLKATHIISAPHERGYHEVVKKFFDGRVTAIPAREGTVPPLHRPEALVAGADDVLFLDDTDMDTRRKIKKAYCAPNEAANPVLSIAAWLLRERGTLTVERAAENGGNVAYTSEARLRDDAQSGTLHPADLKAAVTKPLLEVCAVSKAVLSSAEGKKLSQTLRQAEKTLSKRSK

[8] = molecular target: T4, Tyrosyl-tRNA synthetase, putative (Trypanosoma cruzi (strain CL Brener)); experiment: Trypanosoma cruzi tyrosyl tRNA synthetase (TcYRS) SOP; assay type: functional; settings: 30 µM
[9] = molecular target: Chromo domain-containing protein 1 (Saccharomyces cerevisiae (strain ATCC 204508 / S288c) (Baker's yeast)) (UniProt P32657); experiment: ScCHD-1 Enzyme Inhibition Assay; assay type: functional; settings: 30 µM; also: in the data most compounds retested in dose-response had high values
Chain of Chromo domain-containing protein 1 (Saccharomyces cerevisiae (strain ATCC 204508 / S288c) (Baker's yeast)) (P32657 whole entry, the tested form may be a part): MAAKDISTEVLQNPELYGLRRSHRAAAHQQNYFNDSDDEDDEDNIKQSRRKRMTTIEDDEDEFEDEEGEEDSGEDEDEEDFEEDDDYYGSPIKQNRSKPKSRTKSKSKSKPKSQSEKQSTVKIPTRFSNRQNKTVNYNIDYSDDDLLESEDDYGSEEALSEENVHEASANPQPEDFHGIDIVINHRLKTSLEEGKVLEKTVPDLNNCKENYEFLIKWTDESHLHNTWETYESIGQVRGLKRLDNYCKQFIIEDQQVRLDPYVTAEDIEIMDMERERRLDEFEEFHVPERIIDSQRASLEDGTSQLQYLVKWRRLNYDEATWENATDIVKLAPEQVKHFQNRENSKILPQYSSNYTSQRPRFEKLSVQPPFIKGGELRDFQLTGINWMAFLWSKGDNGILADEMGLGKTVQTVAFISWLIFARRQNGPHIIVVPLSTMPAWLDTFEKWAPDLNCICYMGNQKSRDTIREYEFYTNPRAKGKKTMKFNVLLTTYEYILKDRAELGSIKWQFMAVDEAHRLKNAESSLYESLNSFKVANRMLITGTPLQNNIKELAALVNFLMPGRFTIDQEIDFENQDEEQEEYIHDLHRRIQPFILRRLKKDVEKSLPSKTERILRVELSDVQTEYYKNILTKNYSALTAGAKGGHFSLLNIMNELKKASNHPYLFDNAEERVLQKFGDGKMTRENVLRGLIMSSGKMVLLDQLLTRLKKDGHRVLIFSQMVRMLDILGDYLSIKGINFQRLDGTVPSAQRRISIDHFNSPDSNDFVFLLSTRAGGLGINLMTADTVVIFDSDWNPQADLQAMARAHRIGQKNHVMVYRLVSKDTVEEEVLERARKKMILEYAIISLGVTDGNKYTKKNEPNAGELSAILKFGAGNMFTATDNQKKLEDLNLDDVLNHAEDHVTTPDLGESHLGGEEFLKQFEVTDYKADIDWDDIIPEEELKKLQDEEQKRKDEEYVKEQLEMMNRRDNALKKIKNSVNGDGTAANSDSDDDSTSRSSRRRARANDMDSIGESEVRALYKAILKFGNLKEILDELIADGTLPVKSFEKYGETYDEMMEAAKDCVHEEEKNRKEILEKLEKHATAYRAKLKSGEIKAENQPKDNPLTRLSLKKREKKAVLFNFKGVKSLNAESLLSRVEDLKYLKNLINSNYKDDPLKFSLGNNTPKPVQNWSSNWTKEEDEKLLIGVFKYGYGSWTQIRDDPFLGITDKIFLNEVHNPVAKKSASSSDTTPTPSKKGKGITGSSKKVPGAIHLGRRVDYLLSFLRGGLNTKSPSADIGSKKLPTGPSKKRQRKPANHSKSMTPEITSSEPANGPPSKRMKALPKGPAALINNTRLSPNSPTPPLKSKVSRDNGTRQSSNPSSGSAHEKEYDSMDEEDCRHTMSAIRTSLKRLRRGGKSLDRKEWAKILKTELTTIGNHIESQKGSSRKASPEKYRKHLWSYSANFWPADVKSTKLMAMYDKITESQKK

Chain of Protein translocase subunit SecA (Escherichia coli (strain K12)) (P10408 whole entry): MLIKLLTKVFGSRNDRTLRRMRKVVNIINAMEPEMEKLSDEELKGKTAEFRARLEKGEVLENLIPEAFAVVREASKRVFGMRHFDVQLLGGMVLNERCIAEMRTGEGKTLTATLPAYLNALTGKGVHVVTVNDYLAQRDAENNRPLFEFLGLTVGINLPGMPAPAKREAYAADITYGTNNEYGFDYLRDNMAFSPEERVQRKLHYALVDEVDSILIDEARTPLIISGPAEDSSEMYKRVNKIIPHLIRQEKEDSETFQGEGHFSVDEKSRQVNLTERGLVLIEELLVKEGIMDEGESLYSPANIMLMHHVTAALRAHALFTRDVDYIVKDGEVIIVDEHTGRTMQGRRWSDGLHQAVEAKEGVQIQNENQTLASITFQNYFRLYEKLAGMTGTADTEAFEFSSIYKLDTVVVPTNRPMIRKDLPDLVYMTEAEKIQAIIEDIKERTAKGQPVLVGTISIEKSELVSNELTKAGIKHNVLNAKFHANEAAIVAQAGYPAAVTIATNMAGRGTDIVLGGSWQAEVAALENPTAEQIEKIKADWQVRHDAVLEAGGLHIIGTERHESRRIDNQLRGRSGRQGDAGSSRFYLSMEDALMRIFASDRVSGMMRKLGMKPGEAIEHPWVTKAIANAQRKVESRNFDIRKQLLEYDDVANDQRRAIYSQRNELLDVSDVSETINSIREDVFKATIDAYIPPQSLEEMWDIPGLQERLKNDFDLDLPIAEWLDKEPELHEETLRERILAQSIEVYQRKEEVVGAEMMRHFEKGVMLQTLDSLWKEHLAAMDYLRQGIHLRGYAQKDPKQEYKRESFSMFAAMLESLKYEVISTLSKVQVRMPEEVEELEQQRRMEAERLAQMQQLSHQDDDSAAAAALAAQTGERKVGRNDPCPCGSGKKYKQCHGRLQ

SMILES | Percent Effect [1] [%] | Percent Effect [2] [%] | Percent Effect [3] [%] | Percent Effect [4] [%] | Percent Effect (Trypanosoma cruzi) [%] | Percent Effect [5] [%] | Percent Effect [6] [%] | Percent Effect (Homo sapiens) [%] | Percent Effect [7] [%] | Percent Effect [8] [%] | Percent Effect [9] [%]
CCOCCn1nnc(C2(NC(=O)c3ccccc3)CCCC2)n1 | -7.55 | 8 | -2.14 | 0.531 | -0.292 | 4.17 | -18.8 | -0.698 | 10.4 | 11.1 | -4.99
Cc1ccc(CN(C)C(=O)CN2CCOC(Cn3cncn3)C2)o1 (centres undefined) | 1.63 | 15.2 | -6.86 | -11.8 | -7.46 | 9.89 | 13 | 16.3 | 5.42 | 11.4 | -2.75
Cc1nc(C)n(C2CCCN(C(=O)c3csnn3)C2)n1 (centres undefined) | -2.6 | 21.6 | -13 | -1.58 | -2.92 | -7.21 | 16.2 | 15.5 | 4.43 | 18.5 | -4.56
N#Cc1cccc(S(=O)(=O)NC(=O)COC2CCCC2)c1 | -0.529 | 26 | -4.75 | -1.76 | 1.31 | 1.07 | 11.3 | 0.622 | 7.77 | 21.9 | -7.26
